These results are taken from the supplement of paper PMC10121225.

In the assay the test system is hN + hpA co-culture (H1 iNGN2 human neurons + human primary astrocytes). Kind of assay: presynaptic density (SYNAPSIN1 puncta per MAP2 neurite area), Z-score vs DMSO controls; higher = more presynaptic puncta (synapse-promoting). As to conditions: 3 µM; 72 h.

Counter-ions that a name gives are not always drawn.
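Note: immunostained co-cultures imaged by high-content microscopy, Z-score per plate against mean and SD of 0.1% DMSO wells, compounds added on differentiation day 18, analysed day 21.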

`CN1CCCCC1Cn1cc(C(=O)c2cc([N+](=O)[O-])ccc2I)c2ccccc21` (centres undefined): the “presynaptic density (Z-score)” value was -0.667.
Consider `O=C(O[C@H]1C[C@H]2CC[C@@H](C1)[N+]21CCCC1)C(O)(c1ccccc1)c1ccccc1` [Trospium chloride], for which the “presynaptic density (Z-score)” value was -0.748.
The value for `CC[C@@H]1/C=C/C=C/C[C@H](C)[C@H](O)[C@](C)(O)C(=O)[C@H](C)[C@@H](O)[C@H](C)C(=O)[C@H](C)[C@@H](O)[C@H](C)/C=C/C(=O)O[C@H]2[C@@H](C)[C@@H](CC1)O[C@@]1(CC[C@@H](C)[C@@H](C[C@H](C)O)O1)[C@@H]2C` [Oligomycin A] was -1.28; that for `Cc1cc(SCc2sc(-c3ccc(C(F)(F)F)c(F)c3)nc2C)ccc1OCC(=O)O` was 0.227.
In the case of `O=c1[nH]c2ccc(Cl)cc2c(N[C@@H]2CN3CCC2CC3)c1-c1nc2ccccc2[nH]1`, the “presynaptic density (Z-score)” value is -2.58.
In the case of `O=C1CC[C@@]2(O)[C@H]3Cc4ccc(O)c5c4[C@@]2(CCN3CC2CC2)[C@H]1O5` [Naltrexone HCl], the “presynaptic density (Z-score)” value was found to be 1.84.
The value for `C[C@](O)(COc1ccc(C#N)cc1)C(=O)Nc1ccc(C#N)c(C(F)(F)F)c1` was -0.892.
For `O=[N+]([O-])C=Cc1ccc2c(c1)OCO2` [MNS (3,4-Methylenedioxy-Œ≤-nitrostyrene], the “presynaptic density (Z-score)” value is -0.543.
On to `N[C@@H]1C[C@H]1c1ccccc1` [Tranylcypromine (2-PCPA) HCl], for which the “presynaptic density (Z-score)” value was 0.259.
As for `CCOC(=O)c1cncn1[C@H](C)c1ccccc1` [Etomidate], the “presynaptic density (Z-score)” value came out at 0.377.
For `CCN(CC)C(=O)c1ccc(C2=CC3(CCNCC3)Oc3cccc(O)c32)cc1`, the “presynaptic density (Z-score)” value was -0.78.
Regarding `C=C1C[C@@H]2[C@H](CC[C@]3(C)C(=O)CC[C@@H]23)[C@@]2(C)C=CC(=O)C=C12` [Exemestane], the “presynaptic density (Z-score)” value was found to be 0.646.
As for `Cn1cc(C2=C(c3cn(C4CCN(Cc5ccccn5)CC4)c4ccccc34)C(=O)NC2=O)c2ccccc21` [Enzastaurin], the “presynaptic density (Z-score)” value stood at 0.0046.
For `COc1ccc(C(=O)N2CCCC2=O)cc1` [Aniracetam] the value was 0.286; for `CCC(COC(=O)c1cc(OC)c(OC)c(OC)c1)(c1ccccc1)N(C)C` (centres undefined), 0.31; for `CCCN1CCO[C@@H]2c3cc(O)ccc3OC[C@H]21`, 0.0588.
For `C[C@@]12N[C@@H](Cc3ccccc31)c1ccccc12` [(-)-MK 801 maleate] the value was -0.122.
For `Cc1cc2c(C(C)C)c(O)c(O)c(C=O)c2c(O)c1-c1c(C)cc2c(C(C)C)c(O)c(O)c(C=O)c2c1O`, the “presynaptic density (Z-score)” value was -4.31.
In the case of `Cc1sc2c(c1C)C(c1ccc(Cl)cc1)=N[C@@H](CC(=O)OC(C)(C)C)c1nnc(C)n1-2`, the “presynaptic density (Z-score)” value came out at 2.8.
For `CC(=O)O[C@H]1C[C@@H]2CC[C@@H]3[C@H](CC[C@@]4(C)[C@H]3C[C@H]([N+]3(C)CCCCC3)[C@@H]4OC(C)=O)[C@@]2(C)C[C@@H]1[N+]1(C)CCCCC1` [Pancuronium dibromide], the “presynaptic density (Z-score)” value was -0.361.
Regarding `CN1CCc2cc3c(cc2C1C1OC(=O)c2c1ccc1c2OCO1)OCO3` (single isomer, unassigned; (+)) [(+)-Bicuculline], the “presynaptic density (Z-score)” value is -0.322.
In the case of `CCc1c(C(=O)C(N)=O)c2c(OCC(=O)O)cccc2n1Cc1ccccc1`, the “presynaptic density (Z-score)” value was found to be 0.584.
The value for `C[C@@H]1O[C@@H](O[C@H]2C[C@@H](O)[C@]3(CO)[C@H]4[C@H](O)C[C@]5(C)[C@@H](C6=CC(=O)OC6)CC[C@]5(O)[C@@H]4CC[C@]3(O)C2)[C@H](O)[C@H](O)[C@H]1O` [Ouabain] was -1.54.
For `O=C(O)CNC(=O)c1c(O)c2ccccc2n(Cc2ccccc2)c1=O` the value was 0.0398.
